# Test results from PubChem BioAssay AID504339 (National Center for Advancing Translational Sciences (NCATS), 2011).
# In all, about 390,000 compounds went through this assay and about 17,000 (4.4%) were called active. Not shown: some 8% with an inconclusive outcome. Many of the other results were omitted from the sample, so actives are more common in it than they were. Values without a mark were called inactive. Calls come from the whole dose curve; as a rule, active = well fitted inhibition curve with a large enough effect; inconclusive = small, poorly fitted or top-dose-only effect; inactive = no such curve, though single readings can be large or run the other way.
# Biological target: Lysine-specific demethylase 4A (Homo sapiens) (UniProt O75164)
# Sequence (O75164 whole entry, looked up, the tested form may be a part): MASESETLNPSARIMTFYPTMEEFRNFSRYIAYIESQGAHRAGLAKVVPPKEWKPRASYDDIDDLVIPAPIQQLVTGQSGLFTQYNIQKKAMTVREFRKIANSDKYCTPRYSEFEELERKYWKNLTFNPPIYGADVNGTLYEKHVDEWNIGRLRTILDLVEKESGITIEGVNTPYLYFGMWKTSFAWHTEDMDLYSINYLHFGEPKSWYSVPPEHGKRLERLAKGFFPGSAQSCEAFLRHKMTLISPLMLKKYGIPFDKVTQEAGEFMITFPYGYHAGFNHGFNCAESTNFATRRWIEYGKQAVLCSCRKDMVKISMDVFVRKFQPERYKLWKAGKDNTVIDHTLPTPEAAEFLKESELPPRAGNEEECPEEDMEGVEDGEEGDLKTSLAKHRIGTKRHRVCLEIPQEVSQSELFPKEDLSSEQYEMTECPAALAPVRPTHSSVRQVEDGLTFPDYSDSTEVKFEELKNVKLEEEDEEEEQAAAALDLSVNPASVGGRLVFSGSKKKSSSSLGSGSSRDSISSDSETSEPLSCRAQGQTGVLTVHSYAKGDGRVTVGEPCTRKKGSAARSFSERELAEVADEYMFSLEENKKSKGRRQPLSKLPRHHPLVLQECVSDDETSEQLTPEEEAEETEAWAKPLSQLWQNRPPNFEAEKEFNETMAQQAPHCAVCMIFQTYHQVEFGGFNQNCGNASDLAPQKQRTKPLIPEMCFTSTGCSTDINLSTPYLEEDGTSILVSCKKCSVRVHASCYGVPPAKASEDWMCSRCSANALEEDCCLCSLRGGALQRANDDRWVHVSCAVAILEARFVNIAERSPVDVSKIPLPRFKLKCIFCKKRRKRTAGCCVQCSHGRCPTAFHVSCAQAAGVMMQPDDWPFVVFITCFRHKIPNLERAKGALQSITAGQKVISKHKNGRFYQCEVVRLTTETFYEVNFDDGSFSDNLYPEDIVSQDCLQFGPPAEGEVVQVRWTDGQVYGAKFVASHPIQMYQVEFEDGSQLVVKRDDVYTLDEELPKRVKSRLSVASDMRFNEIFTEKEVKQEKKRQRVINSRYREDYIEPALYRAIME
# Assay: qHTS Assay for Inhibitors of JMJD2A-Tudor Domain; note: nearly all actives have a fitted effect of over 50% in size
# Settings: AlphaScreen JMJD2A-Tudor / H3K4me3 peptide binding; series mostly up to 114 µM; activity change, negative = inhibition: at the top concentration
# From the text: JMJD2A is a jumonji-domain-containing lysine demethylase that uses Fe(II) together with 2-OG to effect oxidative demethylation of histones. Methylation is one of many […] modification that affect epigenetic transcription. […] It is proposed that the functions of JmjD2A binding to the histones, is to maintain marks after they are installed and to spread the modifications by […], establishing a self-propagating cycle for rapid methylation over a large area of chromatin. […] Thus, small molecule targeting of the JMJD2A-tudor domain interaction with its target methylhistone mark is expected to enable sophisticated experiments probing the fine regulatory pathways leading to selective demethylation of a given methyllysine locus based on the methylation state of adjacent histone marks. A quantitative high throughput AlphaScreen has been developed to identify small molecule inhibitors based on a protocol published by NCGC and SGC [4].
# Although AlphaScreen has significant advantages with its utility in a variety of epigenetic target assays, the primary screening data provided in this deposition should be used with caution due to the prevalence of screening artifacts. The top compound concentration tested was high (>100uM) in this assay, which increases number of actives and potential artifacts. An AlphaScreen counterscreen is highly recommended to be run against any putative actives to eliminate non-specific artifacts. Alternatively, one can use other AlphaScreen assays in PubChem to filter out promiscuous hits.
# [1] Lee, J. et al. Distinct binding modes specify the recognition of methylated histone H3K4 and H4K20 by JMJD2A-tudor. Nat Struct Mol Biol. 15(1); 109-11. 2008. PMID: 18084306
# [2] Yasgar, et al. Compound Management for Quantitative High-Throughput Screening. JALA. 2008 Apr;13(2):79-89. PMID: 18496600
# [3] Inglese, et al. Quantitative high-throughput screening: a titration-based approach that efficiently identifies biological activities in large chemical libraries. Proc Natl Acad Sci. 1;103(31):11473-8. 2006. PMID: 16864780
# [4] Quinn et al. A homogeneous method for investigation of methyl-dependent protein-protein interactions in epigenetics. Nucleic Acids Res., 38(2):e11. 2010. PMID: […]
# [5] Baell,Holloway. New substructure filters for removal of pan assay interference compounds (PAINS) from screening libraries and for their exclusion in bioassays. J Med Chem. 53(7):2719-40. 2010. PMID: 20131845
# NIH Molecular Libraries Probe Production Network [MLPCN]
# NIH Chemical Genomics Center [NCGC]
# Structural Genomics Consortium (SGC)
# To each well of a 1,536w plate, 2ul of JMJD2A-Tudor (final 100nM) and 1ul biotinylated histone peptide methylated at Lys4 [b-H3(1-18)K4me3] (final 50nM) were added in 1x PBS buffer, pH 7.4, containing 0.01% Tween-20, using a nanoliter dispenser. Formation of a protein-peptide complex proceeded at room temperature for 30 min. A Kalypsys pin-tool transferred 23nl of library compound solution in DMSO to each well. Following a 30 min incubation of the protein-peptide complex with compounds at room temperature, a mixture of 40 µg/mL each streptavidin-coated donor and nickel chelate acceptor AlphaScreen beads (final 10 µg/mL) was added in a 1ul dispense for a final volume of 4ul, followed by a brief centrifugation (1000 rpm, 1 min). Plates were incubated protected from the light for 20 min at room temperature. Microplates were then read on an EnVision multilabel plate reader using the 1,536 plate HTS AlphaScreen aperture (excitation time 80 ms, measurement time 240 ms).
# % is set by controls: 0 for no effect and ±100 for the full control effect; potency is the fitted concentration of half-maximal effect.
SMILES,Potency,"activity change, negative = inhibition"
COc1ccc(-c2cc(C(=O)NC(Cc3c[nH]c4ccccc34)C(=O)O)c(C)o2)cc1OC (stereo not given),22.4 µM (active),–
COc1cccc(C(=O)NCC(=O)OCc2cc(=O)n3ccsc3n2)c1,–,-9.67%
S=C(NCCCc1cnc[nH]1)NCCCN(Cc1ccc(Cl)c(Cl)c1)c1ccc(Br)cn1,44.7 µM (active),–
COc1cccc(NC(=O)c2nn(C34CC5CC(CC(C5)C3)C4)cc2[N+](=O)[O-])c1,–,-9.43%
Cc1onc(-c2ccccc2Cl)c1C(=O)NCCn1ccc2ccccc21,–,1.65%
O=C(CNC(=O)c1ccccc1)OC(C(=O)Nc1cc([N+](=O)[O-])ccc1F)c1ccccc1 (stereo not given),–,-28.1%
CNC(=S)Nc1ccc([N+](=O)[O-])cc1,–,-16.7%
Cc1ccc(-c2nc3ccccn3c2Nc2c(C)cccc2C)o1,50.1 µM (active),–
COC(=O)c1cnn(-c2ccc(C(=O)Nc3ccc(OC(F)(F)F)cc3)cc2)c1N,–,-18%
Cc1ccc(NC(=O)CSc2nc3c([nH]c4ccccc43)c(=O)n2-c2ccccc2)cc1Cl,–,-10%
COc1ccc(CNc2nc(-c3ccccc3)nn2C(=O)c2ccccc2OC)cc1,–,10.7%
Cc1oc2c(C)c3oc(=O)c(CC(=O)N[C@@H](CC(C)C)C(=O)N[C@@H](Cc4ccccc4)C(=O)O)c(C)c3cc2c1C,56.2 µM (active),–
CCOc1ccc(C2C(=O)N(C3CCCCC3)CC(=O)N2CCC2=CCCCC2)cc1OC (stereo not given),–,-12.8%
Cc1cc(-c2n[nH]c(=S)n2/N=C/c2ccco2)n[nH]1,3.98 µM (active),–
O=[N+]([O-])c1ccc(COc2ccccc2CN2CCOCC2)cc1,–,-18.1%
COc1ccccc1C(=O)N/C(=C/c1ccc2c(c1)OCO2)C(=O)Nc1cccc(C(=O)O)c1,–,-8.7%
Cc1nnc(C)n1-c1ccc(C(=O)Nc2cccc(Br)c2)cc1,–,-7.42%
CCc1ccc(OCC(=O)N(Cc2ccccc2)C2CCS(=O)(=O)C2)cc1 (stereo not given),–,-8.83%
COc1ccc(-c2nnc(SCC(=O)NC3CCCCC3)o2)cc1OC,–,-0.704%
COc1ccc(Cn2cc(C(=O)c3ccc(C)cc3)c(=O)c3cc(OC)c(OC)cc32)cc1,–,-31.3%
CCN(CCCNC(=O)c1c(C)oc2ncn(CC(C)C)c(=O)c12)Cc1ccccc1,–,-0.647%
COC(=O)CCNC(=O)c1ccc2[nH]c(C)c(C)c2c1,–,-9.59%
Cc1ccc(CNC(=O)c2c(O)nc3c(C)cccn3c2=O)cc1,–,-3.64%
CC1=C(C(=O)N2CCN(c3cccc(C(F)(F)F)c3)CC2)C2(CCCCC2)OC1=O,–,-3.37%
Cc1cc(/C=N/n2cnnc2)c(C)n1-c1ccc2ncccc2c1,–,-26.6%

SMILES,Potency,"activity change, negative = inhibition"
CCn1c2ccccc2c2cc(NC(=O)C/C(C)=N/NC(=O)c3ccccc3N)ccc21,–,-20.1%
S=c1[nH]nc(-c2ccco2)n1/N=C/c1ccc(Br)s1,28.2 µM (active),–
Cc1ccc(S(=O)(=O)N2CCN(C(=O)N3CCOCC3)CC2)c(C)c1,–,-0.328%
COc1cc2c(=O)c(S(=O)(=O)c3ccc(C(C)C)cc3)cn(Cc3ccccc3C)c2cc1OC,–,-26.8%
COc1cccc(C(=O)NC2CCN(C#N)CC2)c1,–,-17.8%
COc1ccc(N2CCN(S(=O)(=O)c3ccc(-c4coc(C)n4)cc3)CC2)cc1,–,-31.9%
CCCCCn1c(CCCNC(=O)c2ccccc2OC)nc2ccccc21,–,-15.7%
Cc1ccccc1CN1CCC(CNC(=O)c2cc3ccc4cccnc4c3[nH]2)CC1,–,-27.2%
CCn1c(-c2ccoc2C)n[nH]c1=S,10 µM (active),–
CC(C)c1ccc(NC(=O)CN(C)S(=O)(=O)c2ccc3c(c2)c(=O)n(C)c(=O)n3C)cc1,–,0.337%
COC(=O)c1cc(NC(=O)CCS(=O)(=O)c2cc(Br)cc3c2N(C(=O)C2CC2)CC3)cc(C(=O)OC)c1,–,-14.7%
Cc1cc(OCCCCOc2ccc(C#N)cc2)ccc1[N+](=O)[O-],–,2.11%
O=C(Nc1ccc(Oc2ccccc2)cc1)C1CCN(S(=O)(=O)c2ccc(Cl)cc2)CC1,–,2.08%
O=C(COc1ccc(Cl)cc1)NCCC1=CCCCC1,–,35.4%
O=C(CCn1c(=S)[nH]c2ccccc2c1=O)NCCCN1CCCC1=O,17.8 µM (active),–
Cc1ccc(-c2ccc(/C=C(\C#N)C(N)=S)o2)c([N+](=O)[O-])c1,14.1 µM (active),–
O=C(CSc1nccn1-c1cccc(F)c1)NC1CCCC1,–,-3.47%
Cc1cccc(OCCSc2nc3ccc(NC(=O)COc4ccccc4C)cc3s2)c1,–,2.32%
Cc1ccc(S(=O)(=O)c2cn(Cc3ccccc3)c3cc(N4CCCC4)c(F)cc3c2=O)c(C)c1,–,-7.92%
Cc1cc(C(=O)OCC(=O)NCc2ccco2)c(C)n1-c1ccccc1,56.2 µM (active),–
O=C(NC1CC(=O)N(c2ccccc2)C1)c1ccco1 (stereo not given),–,-14%
Cc1ccc(S(=O)(=O)N2CCN(C)CC2)cc1,–,-7.48%
O=C(CN1CCN(C(=O)c2ccco2)CC1)Nc1ccc(Cl)c(C(F)(F)F)c1,–,6.53%
CCN(c1ccc(Cl)cc1)S(=O)(=O)c1nnc(NC(=O)c2ccco2)s1,–,-22.7%
COc1ccc(C2/C=C\CN(Cc3ccco3)C(C)C(=O)N2Cc2ccc(F)cc2)cc1 (stereo not given),–,-26.2%
